From PubChem BioAssay AID1979 (Broad Institute, 2009)
Hit rate of the full screen: of about 300,000 compounds, about 1,700 (0.57%) were called active. Not shown: some 2% with an inconclusive outcome. The sample holds actives, similar compounds and a random draw of the others, so the mix is not that of the screen. Unmarked numbers belong to inactive results.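 How the source made its calls: active means growth inhibition above about 58% in most replicates (limit read from the data, passing the limit was not always enough); inconclusive means exactly half the replicates above a set limit; inactive means most replicates below a set limit.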

Assay: C. albicans growth inhibition with fluconazole, primary screen, CaCi-2 strain, Alamar Blue fluorescence (AID 1979);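 further: all wells also contain fluconazole at 8 µg/ml as a sub-toxic cotreatment; 0% = median of DMSO wells and 100% = median of geldanamycin control wells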
Settings: C. albicans CaCi-2 (fluconazole-resistant clinical isolate) + fluconazole, 48 h, hits give high values, concentration not given here
With `CCn1c(/C=C/c2ccc([N+](=O)[O-])o2)nc2ccccc2c1=O` the growth inhibition was 99.4% (active).
For `COc1cc(NS(=O)(=O)c2ccc3ccccc3c2)c2ncccc2c1`, the growth inhibition was 89.3% (active).
`CC1CN(S(=O)(=O)c2ccccc2)C(C)CN1S(=O)(=O)c1ccccc1` (stereo not drawn) gave a growth inhibition of 3.32%.
With `Cc1ccccc1-n1c(SCC(=O)NCc2cccs2)nnc1-c1ccncc1` the growth inhibition was 8.03%.
For `O=C(CCCO)N/N=C/c1cc(Br)ccc1O`, the growth inhibition was -31.2%.
Compound `Cc1csc(SCC(=O)Nc2sccc2C#N)n1` has a growth inhibition of 4.45%.
For `CC12CCC(C(=O)N(c3cccc(Cl)c3)C1=O)C2(C)C` (stereo not drawn), the growth inhibition was -3.94%.
Compound `Cc1ccc(NS(=O)(=O)c2ccc(N/N=C/c3ccccc3OCC(=O)O)c([N+](=O)[O-])c2)c(C)c1` has a growth inhibition of -7.09%.
For `Oc1ccc(N=Nc2nccs2)c(O)c1`, the growth inhibition was 85.9% (active).
With `CCOc1ccc(-n2c(O)c(/C=N/c3ccnn3Cc3ccncc3)c3ccccc3c2=O)cc1` the growth inhibition was 15.4%.
For `O=C(Nc1ccccc1Cl)Nn1cnnc1`, the growth inhibition was 16.1%.
For `Cc1ccc(C)c(NC(=S)NNC(=O)c2csc(C)c2)c1`, the growth inhibition was 82.7% (active).
In the case of `CN(CC(=O)Nc1cccc(F)c1)C(=O)C1=COCCO1`, the growth inhibition was -19.9%.
`Brc1cnc2ccccc2c1N1CCCCC1` gave a growth inhibition of 0.784%.
Compound `COc1ccccc1NC(=O)COC(=O)c1ccccc1SCC(=O)N1CCCC1` has a growth inhibition of 4.29%.
`O=C(Nc1cc(Cl)ccc1N1CCOCC1)c1ccc(N2CCCC2=O)cc1` gave a growth inhibition of 4%.
Compound `Cn1c(N2CCOCC2)c(C=O)c2ccccc21` has a growth inhibition of -1.88%.
With `CC(C)Oc1ccc(CCC(=O)NNC(=S)NCc2ccccc2)cc1` the growth inhibition was 1.53%.
Compound `Cc1ccc(N(C(=O)CNC(=O)c2ccco2)C(C(=O)NC2CCCC2)c2ccncc2)cc1` (stereo not drawn) has a growth inhibition of -17%.
In the case of `Cc1ccc(-c2cc(C(=O)NC3CCN(Cc4ccccc4)CC3)c3ccccc3n2)cc1`, the growth inhibition was 2.43%.
`CCOc1ccc(NC(=O)c2ccc(NC(=O)CN3C(=O)C(=O)N(CC(C)C)C3=O)cc2)cc1` gave a growth inhibition of -2.68%.
For `Cc1c(C(=O)NC(C)C2CC3CCC2C3)cccc1[N+](=O)[O-]` (stereo not drawn), the growth inhibition was -2.33%.
Compound `Cc1noc(C)c1COc1ccccc1C(=O)N(C)CC(=O)Nc1cccc(F)c1` has a growth inhibition of 3.18%.
Compound `Cc1ccc(NNC(=O)c2c(F)cccc2Cl)cc1Cl` has a growth inhibition of 3.83%.
`COC(=O)c1ccc(SCc2ccccc2)nc1` gave a growth inhibition of 13.7%.
In the case of `O=C(Nc1ccccc1F)c1ccc2c(c1)OCO2`, the growth inhibition was -5.7%.
In the case of `Cc1cc(C(=O)OC(C)C(=O)NC2CCCCC2C)c(C)o1` (stereo not drawn), the growth inhibition was -4.31%.
In the case of `C/[N+]([O-])=C\c1ccc([N+](=O)[O-])o1`, the growth inhibition was 110% (active).
In the case of `Cn1c(NN)nc2sc3c(c2c1=O)CCC3`, the growth inhibition was 87.2% (active).
With `CCOc1cc(N2CCOCC2)c(OCC)cc1NC(=O)c1cc(C)nc2ccccc12` the growth inhibition was -4.82%.
With `O=S(=O)(NCCS(=O)(=O)N1CCN(c2ccccc2)CC1)c1ccc(F)cc1` the growth inhibition was 0.355%.
With `CC1COc2ccccc2N1S(=O)(=O)c1ccccc1` (stereo not drawn) the growth inhibition was 99.8% (active).
`Cc1ccc(NC(=O)c2cnc(SCC(=O)NCC3CCCO3)n(C)c2=O)cc1` (stereo not drawn) showed a growth inhibition of -0.731%.
`COc1cccc(/C=N/Nc2ncc(C(F)(F)F)cc2Cl)c1O` showed a growth inhibition of 3.96%.
Compound `O=[N+]([O-])c1ccc(N/N=C/c2ccccc2)cc1` has a growth inhibition of -28.5%.
For `NC1=NC(c2ccc([N+](=O)[O-])cc2)N(c2ccc(F)cc2)C(N)=N1` (stereo not drawn), the growth inhibition was -2.27%.
For `CC(=O)O[C@H]1CC[C@@]2(C)[C@@H](CC[C@@H]3[C@@H]2CC[C@]2(C)[C@@H](C(C)(C)O)C[C@@H]32)C1`, the growth inhibition was 1.13%.
With `Cc1c(CCO)sc[n+]1CC(=O)OC12CC3CC(CC(C3)C1)C2` the growth inhibition was -19.8%.
`Cc1ccc(CC(=O)N(C)CC(=O)N(CC(C)C)c2c(N)n(CC(C)C)c(=O)[nH]c2=O)cc1C` showed a growth inhibition of 1.58%.
In the case of `Oc1ccccc1/C=N/n1c(-c2cccs2)n[nH]c1=S`, the growth inhibition was -0.357%.
Compound `O=C(COC(=O)c1cccs1)Nc1ccccc1Cl` has a growth inhibition of 7.55%.
`O=S(=O)(c1ccccc1)N1CCc2ccccc21` gave a growth inhibition of -2.11%.
For `O=C(Nc1ccc(Br)cn1)c1ccc([N+](=O)[O-])o1`, the growth inhibition was 18.1%.
With `COc1ccc(-c2cc(C(=O)NC(Cc3c[nH]c4ccccc34)C(=O)O)c(C)o2)cc1OC` (stereo not drawn) the growth inhibition was -7.28%.
With `CCC1(c2ccccc2)NC(=O)N(CC(=O)Nc2ccccc2C(=O)NC2CCCC2)C1=O` (stereo not drawn) the growth inhibition was 2.41%.
With `COc1ccc(C2=NN(c3nc4ccccc4s3)C(=O)C2)cc1` the growth inhibition was 94.5% (active).
With `COc1ccc(NC(=O)CSc2nc(C)cs2)cc1` the growth inhibition was 106% (active).
For `O=C(Nc1ccccc1Cl)/C(Cl)=C(\Cl)S(=O)c1ccccc1` (stereo not drawn), the growth inhibition was 81.7% (active).
With `O=C(Nc1nnc(-c2ccccc2)o1)c1cc(-c2cccs2)nc2ccccc12` the growth inhibition was 89.3% (active).
In the case of `CCc1nnc(SCc2cccc(F)c2)nc1CC`, the growth inhibition was -15.9%.
For `O=C(Nc1ccc(OC(F)(F)F)cc1)c1ccc2c(c1)no[n+]2[O-]`, the growth inhibition was -3.65%.
In the case of `O=C(N/N=C/c1sc(N2CCCCC2)nc1-c1cccs1)c1cccnc1`, the growth inhibition was 94.5% (active).
With `COc1cc(/C=C/C(=O)O)cc(S(=O)(=O)Nc2ccccc2C(=O)NCCc2ccccc2)c1OC` the growth inhibition was -0.0595%.
In the case of `CCN1CCN(C(c2cccnc2)c2cc(Cl)c3cccnc3c2O)CC1` (stereo not drawn), the growth inhibition was 101% (active).
With `CCOc1ccc(S(=O)(=O)NCCC(=O)NCC(C)(C)N2CCOCC2)cc1` the growth inhibition was -1.97%.
Compound `C=CCOc1ccc(/C=C/C(=O)OC(C)C(=O)Nc2ccc(NC(C)=O)cc2)cc1` (stereo not drawn) has a growth inhibition of -2.89%.
For `O=C(Nc1nnc(C2COc3ccccc3O2)o1)c1ccc(F)cc1` (stereo not drawn), the growth inhibition was 85.8% (active).
Work on `O=C(NCCC1CCCCN1S(=O)(=O)c1ccccc1)C(=O)NCC1CCCO1` (stereo not drawn) yielded a growth inhibition of -4.24%.
With `COc1ccc(OC)c(Nc2nc(-c3ccc(O)c(O)c3)cs2)c1` the growth inhibition was 97.8% (active).
In the case of `CC(C)c1cc(CN2CCOCC2)cc(C(C)C)c1O`, the growth inhibition was 5.31%.
With `COc1ccc(S(=O)(=O)NCCCc2ccccc2)cc1` the growth inhibition was -3.19%.
With `CC1CCC(NC(=O)CNC(=O)c2ccc3ccccc3c2)CC1` (stereo not drawn) the growth inhibition was 4.42%.
With `Cc1cc(Cl)ccc1NNC(=O)c1snnc1C` the growth inhibition was 85.6% (active).
For `O=C(COC(=O)c1ncc(Cl)c(Cl)c1Cl)NC1CCS(=O)(=O)C1` (stereo not drawn), the growth inhibition was -0.837%.
For `CCOc1cc(C(=O)Nc2ccc(S(=O)(=O)Nc3cnc4ccccc4n3)cc2)cc(OCC)c1OCC`, the growth inhibition was 19.7%.
With `NC(=O)C1CCN(C(=O)COc2ccc3c4c(c(=O)oc3c2)CCC4)CC1` the growth inhibition was -1.66%.
`COc1ccc(C(=O)NNC(=S)NC(=O)c2ccccc2[N+](=O)[O-])cc1` showed a growth inhibition of 5.98%.
`Clc1ccc(Nc2ccc3ccccc3n2)cc1` showed a growth inhibition of -23.2%.
For `COc1ccc(/C=C(/NC(=O)c2ccc(C)cc2)c2nc3ccccc3[nH]2)cc1OC`, the growth inhibition was 23.2%.
`O=C(NN1C(=O)C2C(C1=O)C1C=CC2C12CC2)c1ccccc1Cl` (stereo not drawn) showed a growth inhibition of 3.48%.
For `CN(C(=O)CC(NC(=O)c1ccccc1)(c1ccccc1)c1ccccc1)c1ccccc1`, the growth inhibition was 91.8% (active).
In the case of `CC(OC(=O)CCC(=O)c1ccccc1)C(=O)Nc1ccc(F)cc1` (stereo not drawn), the growth inhibition was -2.1%.
Work on `Nc1nonc1-n1nnc(C(=O)N/N=C/c2ccccc2O)c1CN1CCCC1` yielded a growth inhibition of -25.8%.
For `O=C(NCCN1CCOCC1)c1cc(-c2cccs2)nc2ccccc12`, the growth inhibition was -3.11%.
In the case of `COc1ccccc1C(=O)COC(=O)CSCC(=O)Nc1cc(C)on1`, the growth inhibition was 0.143%.
For `C[C@@H]1O[C@@H](OC[C@H]2O[C@@H](Oc3c(-c4ccc(O)cc4)oc4cc(O)cc(O)c4c3=O)[C@H](O)[C@@H](O)[C@@H]2O)[C@H](O)[C@H](O)[C@H]1O`, the growth inhibition was 1.9%.
With `Cc1cccc(COc2ccccc2/C=N/Nc2ccc([N+](=O)[O-])cc2)c1` the growth inhibition was 91.8% (active).
With `Cc1ccc(-n2c(SCC(=O)N3c4ccccc4Sc4ccccc43)nnc2-c2ccncc2)cc1` the growth inhibition was -22.2%.
For `Cc1ccc(C(=O)NCCNC(=O)c2ccccc2)cc1`, the growth inhibition was 5.77%.
For `CCN(CC(=O)Nc1cccc(S(=O)(=O)N2CCCCC2)c1)Cc1ccccc1`, the growth inhibition was -0.00245%.
Work on `COc1ccccc1-n1ccnc(SCC(=O)NC2CCCCC2)c1=O` yielded a growth inhibition of -2.58%.
In the case of `O=C(OCCOCn1cc(Br)c(=O)[nH]c1=O)c1ccccc1`, the growth inhibition was -9.14%.
For `COc1ccc(C(=O)C2CCCN(Cc3cccn3-c3ccccn3)C2)c(C)c1` (stereo not drawn), the growth inhibition was 110% (active).
`Cc1nn(-c2ccccc2)c(C)c1NC(=O)COC(=O)c1cc(Cl)ccc1O` showed a growth inhibition of -3.39%.
`CN(C(=O)COC(=O)CNC(=O)C12CC3CC(CC(C3)C1)C2)c1ccccc1` showed a growth inhibition of -17.2%.
For `COc1ccc(N(C(=O)CNC(=O)c2ccco2)C(C(=O)NCC2CCCO2)c2ccccc2)cc1Cl` (stereo not drawn), the growth inhibition was 7.7%.
`COc1ccc(/C=N/Nc2ncnc3sc4c(c23)CCCC4)cc1O` showed a growth inhibition of 18.5%.
With `Cc1c(C(=O)Nc2ccccn2)oc2ccc(Br)cc12` the growth inhibition was 27.1%.
`CCN1C(=O)[C@H]2[C@@H](c3ccc(C)cc3)N3C(=O)N(c4cccc(Br)c4)C(=O)[C@@]3(CC)[C@H]2C1=O` gave a growth inhibition of -1.61%.
`Cc1c(Cl)c([N+](=O)[O-])nn1CCCC(=O)Nc1cc(Cl)ccc1Cl` showed a growth inhibition of 0.816%.
`Cc1cc(NC(=O)C(C)SCC(=O)Nc2ccccc2N2CCCCC2)no1` (stereo not drawn) gave a growth inhibition of 1.22%.
`Cc1nc2c(c(C)nn2-c2ccccc2)c(C)c1C` showed a growth inhibition of 1.68%.
For `O=C(N/N=C/c1ccccn1)c1cccnc1`, the growth inhibition was 6.91%.
For `COc1ccc(-c2nnc(SCC(=O)Nc3cccnc3Cl)n2C)cc1`, the growth inhibition was 6.53%.
In the case of `O=C(NC(Cc1ccccc1)C(=O)N1CCCC(C(F)(F)F)C1)c1ccccc1` (stereo not drawn), the growth inhibition was 1.33%.
In the case of `COc1ccccc1OCc1ccc(C(=O)NC(C)c2ccccc2)o1` (stereo not drawn), the growth inhibition was -11.7%.
`Cc1ccc(CSCC(=O)N(C)CC(=O)Nc2cccc(F)c2)cc1` showed a growth inhibition of -6.82%.
Compound `O=C(CCc1ccccc1)NNC(=O)c1ccc(Br)cc1` has a growth inhibition of 5.83%.
`Cc1cc(C)nc(N/N=C/c2ccc([N+](=O)[O-])o2)n1` gave a growth inhibition of 11.2%.
With `O=C(COc1ccc2c3c(c(=O)oc2c1)CCC3)NC1CCCCC1` the growth inhibition was 13.6%.
`Cc1ccc(S(=O)(=O)NC(C)C(=O)NCc2ccc(Cl)cc2)cc1` (stereo not drawn) gave a growth inhibition of -3.28%.
`Cc1nc2ccccn2c(=O)c1NC(=O)c1cccs1` gave a growth inhibition of 0.647%.
Compound `Cc1cccc(N(C(=O)Cn2nnc(-c3ccc(C)o3)n2)C(C(=O)NC2CCCC2)c2ccncc2)c1` (stereo not drawn) has a growth inhibition of 9.19%.
